We go through 40 compounds from PubChem BioAssay (Tox21).

Values joined by “and” are separate entries in the source; they are usually repeats but may differ in a detail not shown here. Identical values can stand only once. Records with an inconclusive call do not appear. Active and inactive are the calls of the source. Calls follow the shape of the dose curve; as a rule, active = well fitted cell-killing curve with a large enough effect in the repeat runs; inconclusive = weak or mixed curves, or effect the other way; inactive = flat fitted curve, though single readings scatter.
% is scaled to controls: 0 for no effect and ±100 for the full control effect; potency is read from the fitted curve at half-maximal effect.

This test in a line: qHTS RealTime-Glo MT Cell Viability Assay in HEK293 cells - 40 hour (AID 1224874). Also: nearly all actives have a fitted effect of over 50% in size. As to conditions: RealTime-Glo luminescence; max response: stronger effect = lower value. The text has this: U.S. Tox21 Program National Center for Advancing Translational Sciences [NCATS] NIH Chemical Genomics Center [NCGC] U.S. Environmental Protection Agency [EPA] National Institutes of Environmental Health Sciences [NIEHS] National Toxicology Program [NTP] U.S. Food and Drug Administration [FDA] Tox21 Assay Overview: Measure of cell viability is critical in the cell-base assay. Analysis of cell viability is necessary for the characterization of cell responses to cytotoxic drugs and environmental stress. A RealTime-Glo MT Cell Viability Assay to monitor cell viability in real time of continues cell culture during 40 hours of compound treatment was used to screen Tox21 10K library compounds in Hek293 cells. The RealTime-Glo MT Cell Viability Assay is a nonlytic, homogeneous, bioluminescent method to measure cell viability in real time using a simple, plate-based method. The assay involves adding NanoLuc luciferase and a cell-permeant prosubstrate to cells in culture. Viable cells reduce the proprietary prosubstrate to generate a substrate for NanoLuc luciferase. This substrate diffuses from cells into the surrounding culture medium, where it is rapidly used by the NanoLuc Enzyme to produce a luminescent signal. The signal correlates with the number of viable cells, making the assay well suited for cytotoxicity studies.
Tox21 Assay Protocol Summary: The mixture of Hek293 cell suspension and reagents were dispensed at 600cells/6 ul/well in 1536-well tissue culture treated black solid bottom plates using a Multidrop dispenser. After the assay plates were incubated at a 37 C/5% CO2 incubator for 5 hours, 23 nL of compounds dissolved in DMSO, positive and negative controls was transferred to the assay plate by a pintool work station. The plates were incubated at 37 C for 40 hours. The luminescence intensity were measured at 0h, 8h, 16h, 24h, 32h and 40h time points using ViewLux plate reader during compound treatment.
In general terms: qHTS replaces the single test concentration by a dilution series.
Turning to `CCS(=O)(=O)c1ccc(OC)c(C(=O)OC)c1`, the max response was 5.71% (inactive).
For `COC(=O)c1c(Cl)c(Cl)c(C(=O)OC)c(Cl)c1Cl`, the max response was -27.2% (inactive).
Take `CC(C)(C)c1nnc(NS(=O)(=O)c2ccccc2)s1`: the max response is 2.61% (inactive).
In the case of `CN1C(=O)N(C)C(O)C1O` (stereo not given), the max response is 1.97% (inactive).
Regarding `CN1CC(=O)NC1=N`, the max response is 9.12% (inactive).
For `COC(=O)NN`, the max response was 1.74% (inactive).
With `N[C@@H](C(=O)N[C@@H]1C(=O)N2C(C(=O)O)=C(Cl)CS[C@H]12)c1ccccc1`, the max response is 6.7% (inactive).
Turning to `Nc1cc(=O)[nH]c(N)n1`, the max response was 0.787% (inactive).
As for `C=CCCCCCCCCC=O`, the max response was -1.95% (inactive).
Consider `CCCCOCCOCCOCc1cc2c(cc1CCC)OCO2`, for which the max response was -15.9% (inactive).
For `CC(C)=CCCC(C)CC(=O)O` (stereo not given), the max response was 2.41% (inactive).
Consider `Nc1c2c(nc3ccccc13)CCCC2O` (stereo not given), for which the max response was 24.6% (inactive).
On to `O=C(O)CCCc1ccccc1`, for which the max response was 0.564% (inactive).
As for `C=C1CC[C@H]2C[C@@H]1C2(C)C`, the max response is 5.42% (inactive).
On to `NCCCNCCSP(=O)(O)O`, for which the max response is 3.52% (inactive).
The same measure, in the same setting: with `OC(CCN1CCCCC1)(c1ccccc1)C1CC2C=CC1C2` (stereo not given) the figure was -10.3% (inactive); with `Cc1c(O)cccc1O`, 1.57% (inactive).
`CCOC(=O)CCC(C)=O`: the max response was -9.25% (inactive).
For the compound `CC(C)CCCC(C)N` (stereo not given), the max response was 5.83% (inactive).
With `ClC(Cl)(Br)Br`, the max response is -1.43% (inactive).
Take `CC1(C)C(O)C(C)(C)C1O` (stereo not given): the max response was 0.527% (inactive).
In the case of `CCCN(CCC)CCc1cccc2c1CC(=O)N2`, the max response is 5.11% (inactive).
Turning to `NS(=O)(=O)c1cc(C(=O)NN2C[C@H]3[C@H]4CCC(C4)[C@H]3C2)ccc1Cl`, the max response is -21.1% (inactive).
For the compound `Oc1ccc(C2CNCCc3c2cc(O)c(O)c3Cl)cc1` (stereo not given), the max response is -10.9% (inactive).
Same read-out and setting: with `C1CN(CCOCCN2CCOCC2)CCO1` the figure was 4.52% (inactive); with `CCCc1cc(C(N)=S)ccn1`, 2.82% (inactive); with `C=CCS(=O)(=O)O`, 0.443% (inactive).
Take `OCCCC1CCCCC1`: the max response was 11.3% (inactive).
On to `COc1ccccc1OCC(O)CN1CCN(CC(=O)Nc2c(C)cccc2C)CC1` (stereo not given), for which the max response is -12.4% (inactive).
Turning to `CN(C)CCCN1c2ccccc2CCc2ccc(Cl)cc21`, the Potency was 34.7 µM (active) and 21.3 µM (active).
`FC1(F)C(F)(F)C(F)(F)C2(F)C(F)(F)C(F)(F)C(F)(F)C(F)(F)C2(F)C1(F)F` (stereo not given): the max response is 1.37% (inactive).
For `C=C(C)CS(=O)(=O)O`, the max response is -0.0402% (inactive).
`O=C(O)CN(CCOCCOCCN(CC(=O)O)CC(=O)O)CC(=O)O`: the max response was 6.77% (inactive).
Same read-out and setting: the result for `NC(=O)Nc1ccccc1` reads 3.44% (inactive).
The same measure, in the same setting: the result for `CC(C)NCC(O)c1ccc(NS(C)(=O)=O)cc1` (stereo not given) reads 4.96% (inactive).
`COC(=O)c1cc(C(=O)OC)cc(S(=O)(=O)O)c1`: the max response is -1.13% (inactive).
As to `CS(=O)(=O)O`, the max response was 2.93% (inactive).
For the compound `C[C@H]1C[C@@H](O)CC(C)(C)C1`, the max response is -10.6% (inactive).
Regarding `OC[C@]1(O)OC[C@@H](O)[C@H](O)[C@@H]1O`, the max response is 0.06% (inactive) and 3.11% (inactive).
On the same count and under the same terms, with `CCOC(=O)c1cccc(N)c1` the figure was 3.26% (inactive).
